# Assay outcomes deposited in PubChem by National Center for Advancing Translational Sciences (NCATS).
# aSyn rescue = rescues yeast growth from alpha-synuclein toxicity. Potency, µM (highest dose often 46.1 µM), without a hit: at the highest dose growth rescue (activation), most hits filed as activators. Yeast expressing alpha-synuclein, growth rescue, BacTiter-Glo, 24 h. 370,000 compounds, 0.14% hits; also: % of control where 0% means no effect; nearly all actives have a fitted effect of over 65% in size
#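 Rescue of yeast growth: cells expressing toxic alpha-synuclein, induced in galactose at OD600 0.02, incubated with compound 24 h at 30 C. ATP luminescence quantified growth; inhibitors of toxicity appear as activators.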
# FUS yeast rescue = FUS proteinopathy suppression in yeast. S. cerevisiae FUS-expressing, growth rescue, OD600, 24 h. Potency, µM (titrated, usually from 76.6 µM), usual class: activators. 390,000 compounds, 0.24% hits;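 also: plate controls were DMSO vehicle for no effect and reference control for full effect; nearly all actives have a fitted effect of over 55% in size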
#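 Galactose (2%) drives FUS expression in yeast precultured in raffinose; seeding density OD 0.005. Test compounds incubated 24hr at 30C and 99% humidity before absorbance at 600 nm was measured.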
# Abeta yeast res = A-beta toxicity reversal in yeast; yeast expressing A-beta42, growth rescue, OD600, 48 h; response scale: 0% DMSO, 100% iron-clioquinol control; Potency, µM (top dose mostly 46.1 µM), hits mostly activators; 410,000 compounds, 0.063% hits; AID 1347071; also: nearly all actives have a fitted effect of over 55% in size
#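 Yeast A-beta toxicity model in growth medium with pinned compounds, 48 h at 30 C; growth read as absorbance at 600 nm. Normalized to FeCl3/clioquinol equimolar mix (positive) and DMSO (negative).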
# TDP-43 yeast inh = inhibitors of TDP-43 toxicity in yeast; 410,000 compounds, 1.8% hits; Potency, µM (top dose mostly 46.1 µM), without a hit: top-dose growth rescue (activation), hits mostly activators; TDP-43 expressing yeast growth rescue, BacTiter-Glo, 24 h; also: % of control where 0% means no effect; nearly all actives have a fitted effect of over 50% in size
#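 Yeast cells expressing TDP-43 under galactose induction are exposed to compounds for 24 hr at 30 deg C. BacTiter-Glo luminescence measures growth, so protective compounds score as activators.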
# Starred values were filed as active, the others as inactive; i = inactive; ? = inconclusive; nt = no result given; ! = not confirmed by another sample; [ ] = remark or other dose. A selection: hits, their analogues and other compounds. The true share with any hit is near 2.1%. Calls follow the shape of the dose curve; as a rule, active = well fitted curve in the direction sought with a large enough effect; inconclusive = small, poorly fitted or top-dose-only effect, or another doubt; inactive = no such curve, though single readings can be large; an effect the other way counts as inactive or inconclusive. Potency is read from the fitted curve at half-maximal effect.
SMILES,aSyn rescue,FUS yeast rescue,Abeta yeast res,TDP-43 yeast inh
COc1ccc(/C(N)=N/OC(=O)c2ccco2)cc1,-17%,i,i,18µM*
O=C(N/N=C\C=C\c1ccco1)c1cc(-c2ccc3ccccc3c2)n[nH]1,18µM*,?,i,16%
CCc1cccc2sc(N3CCN(C(=O)c4cc5ccccc5cc4OC)CC3)nc12,nt,i,i,11%
COc1cc2ccccc2cc1C(=O)Nc1cccc(-c2nc3cc(C)c(C)cc3o2)c1,nt,i,i,18%
CC(=O)Nc1ccc(NC(=O)CSc2nc3ccccc3nc2N2CCCCC2)cc1,6%,i,i,4%
Cc1ccccc1C(=O)Nc1sc2c(c1C(=O)N1CCCCC1)CCC(C)C2 (stereo not drawn),nt,i,i,18µM*
CC(C)(C)c1ccc(CN(Cc2ccco2)c2cnc(S(C)(=O)=O)nc2C(=O)Nc2ccc(F)cc2)cc1,nt,i,i,10%
Cc1ccc2c(c1)N(C(=O)N1CCC(C(=O)NC3CCCCCC3)CC1)CC(C)O2 (stereo not drawn),nt,i,i,24%
N#C/C(=C/c1ccccc1[N+](=O)[O-])c1nc(C2CC2)cs1,6%,nt,i,?
CC(C)OCCCNc1sc(S(=O)(=O)c2ccccc2)nc1S(=O)(=O)c1ccc(Cl)cc1,nt,32µM*,i,12%
C=CCN(CC#Cc1ccc(OC)cc1)CC=C,nt,i,nt,nt
NC(=NCc1ccccc1)NC(=O)OCc1ccccc1,nt,i,nt,nt
CCc1nnc(NC(=O)c2nc(SCc3ccccc3F)ncc2Cl)s1,nt,i,i,18µM*
CC(=O)c1ccc(NC(=O)c2ccc(-c3ccc(Cl)cc3)o2)cc1,nt,i,i,11µM*
CC(C)(C)[C@H]1COC(=O)CCCC/C=C\C[C@H](CC(=O)N(CCO)Cc2ccccc2)C(=O)N1,-14%,i,i,9%
Nc1ccc(N=Nc2ccccc2O)c(N)c1,-8%,i,i,22%
Cc1ccsc1CN(C)CC(=O)NCC(=O)Nc1ccc(F)cc1,2%,i,i,12%
CCOC(=O)C1(C)CCN1C(=O)c1ccccc1Br (stereo not drawn),-1%,i,i,22%
O=C(Oc1oc(-c2ccco2)nc1C=Nc1ccccc1)c1ccoc1,?,i,i,-22%
CCn1c(CNC(=O)c2ccco2)nnc1SCC(=O)Nc1cc(F)ccc1C,2%,i,i,-8%
CCOC(=O)CC[C@H]1CC[C@]2(CCCN(C3CCCCC3)C2)O1,nt,i,nt,nt
COc1ccc2c(c1)c1nnc(SC)nc1n2C,3.5µM*,i,i,2.8µM*
O=C1c2ccccc2C2(c3ccccc3)N1CCN2C(=O)C(Cl)(Cl)Cl (stereo not drawn),5%,i,i,13µM*
COc1cc(OC)c2c(=O)cc(-c3ccccc3)oc2c1,-8%,i,i,35µM*
CCOC(=O)c1ccc(N2C(=O)C3C(C2=O)C(C(=O)c2ccc(Cl)cc2)N2CCCC32)cc1 (stereo not drawn),3%,13µM*,i,-1%
SMILES,aSyn rescue,FUS yeast rescue,Abeta yeast res,TDP-43 yeast inh
Cc1oc2c(c1C(=O)NCc1ccccc1)CCCC2,11%,i,i,11%
O=C(NCC1CCCO1)C(c1cccs1)N(Cc1cccs1)C(=O)c1ccc(-c2ccccc2)[nH]1 (stereo not drawn),-4%,35µM*,i,9%
CCCC1CCC(c2ccc(/C(N)=N/O)cc2)CC1 (stereo not drawn),-8%,i,i,3.5µM*
C/C=C/c1cc(CN2CCN(c3ccc(OC)cc3)CC2)c(O)c(OC)c1,-3%,i,i,-11%
Cn1nnnc1Sc1ncnc2scc(-c3ccsc3)c12,nt,i,i,nt
CCOC(=O)c1cccc(NC(=O)COc2nsnc2N2CCOCC2)c1,0%,i,i,4%
CN1C(=O)C2C(c3ccc(N(C)C)cc3)NN(Cc3ccccc3)C2C1=O (stereo not drawn),12%,i,i,?
O=C(NC1CCCCC1)c1ccc(-c2ccccc2F)o1,1%,nt,i,13µM*
COc1cc2nc(SCc3ccc(Cl)cc3Cl)n(Cc3cccs3)c(=N)c2cc1OC,0%,i,i,25µM*
COc1ccc2sc(N(Cc3cccnc3)C(=O)COc3ccccc3)nc2c1,nt,i,i,11%
Cc1cc(/C=N/NC(N)=S)c(C)n1-c1ccc(Cl)cc1,2%,?,10µM*,?
CC(C)CC(C(=O)OCC(=O)Nc1cccc(Cl)c1)N1C(=O)C2CC=CCC2C1=O (stereo not drawn),24%,nt,i,35µM*
COc1ccc(C2=NN3C(=O)c4c(ccc(OC)c4OC)C3C2)cc1 (stereo not drawn),0%,i,i,9%
COc1cccc(CN(C(=O)c2oc3ccc(Br)cc3c2C)C2CCS(=O)(=O)C2)c1 (stereo not drawn),nt,?,i,?
CCCCn1nc(C(=O)Nc2ccccc2N2CCCC2)c2ccccc2c1=O,5%,nt,i,27%
COC(=O)C1=C(C(=O)OC)C(c2cc(Br)ccc2O)c2sc(=O)[nH]c2S1 (stereo not drawn),7%,i,i,-7%
O=C(Nc1ccc(Cl)c(Cl)c1)N1CCSCC1,-1%,i,i,13µM*
Cn1nc(C(=O)NCc2ccccc2)c2c1-c1ccccc1SC2,nt,i,i,20µM*
CC(C)CNC(=S)NC(=O)c1ccc(F)cc1,-3%,nt,i,14µM*
O=C(Cc1ccccc1F)c1ccc(O)cc1O,-6%,i,?,21%[9.22 µM]
O=C(c1ccco1)N1CCN(c2ncnc3scc(-c4ccc(F)cc4)c23)CC1,12%,i,i,18µM*
CC(C)c1nc2sc3c(=O)[nH]cnc3c2c2c1CCC2,2%,i,i,22%
O=S(=O)(NCCSc1ccc(Cl)cc1)c1ccc(F)cc1,23%,i,i,14µM*
Cc1ccc(NC(=O)CSc2nc3ccccc3nc2N2CCOCC2)cc1,12%,32µM*!,i,?
OCC[C@H]1C[C@@H](O)[C@H](O)[C@]2(OCCc3ccccc32)O1,1%,i,i,4%
SMILES,aSyn rescue,FUS yeast rescue,Abeta yeast res,TDP-43 yeast inh
O=C(c1ccc(-c2ccccc2Cl)o1)N1CCN(c2ccccc2O)CC1,?,i,i,22µM*
Oc1ccccc1-c1cc(-c2ccccc2)n[nH]1,-6%,i,i,?
NC(=O)c1c(NC(=O)c2ccc(N3C(=O)CCC3=O)cc2)sc2c1CCCC2,-3%,?,i,-8%
Cc1cccc(C)c1-n1c(C)cc(/C=N/NC(N)=S)c1C,9%,?,?,11µM*
Cc1cccc(Cl)c1NC(=O)N1CCCN(c2nc3ccc(Cl)cc3s2)CC1,5%,i,?,20µM*
CCN(CC)c1ccc(C(=O)Nc2ccccc2)cc1[N+](=O)[O-],4%,i,i,25µM*
